Screening data (PubChem)
A selection: hits, their analogues and other compounds. The true share with any hit is near 12%.
Sfp inh: qHTS Assay for Inhibitors of Bacillus subtilis Sfp phosphopantetheinyl transferase (PPTase); Potency, µM, usual class: inhibitors; 310,000 tested, 3.5% active; 4'-phosphopantetheinyl transferase ffp (Bacillus subtilis), Q9F4F7; Biochemical Sfp PPTase activity, qHTS;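 further: the enzyme is Sfp with the accession as filed and its product quenches rhodamine fluorescence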
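Fluorescence-quenching assay with 15 nM Sfp, 5 uM rhodamine-CoA and 12.5 uM BHQ-2-labelled ybbR peptide in pH 7.6 Hepes/MgCl2 buffer. Enzyme was pre-incubated with compound for 15 min at room temperature. Rate was taken from the 30-min fluorescence change (525/598 nm).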
G9a inh: qHTS Assay for Inhibitors of Histone Lysine Methyltransferase G9a; Potency, µM (titrated, usually from 102 µM), most hits filed as inhibitors; Histone-lysine N-methyltransferase EHMT2 (Homo sapiens), Q96KQ7; 350,000 tested, 8.8% active; G9a H3K9 monomethylation, AlphaScreen, 2 h; AID 504332, 2011; further: nearly all actives have a fitted effect of over 75% in size
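Step 1: enzyme (final 20 nM) with compound, 15 min RT. Step 2: substrate peptide 500 nM and SAM 20 uM, 2 h RT. Step 3: anti-H3K9me1 antibody and AlphaScreen beads, 10 min, then plate read.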
HP1b binding inh: HTS for Inhibitors of HP1-beta Chromodomain Interactions with Methylated Histone Tails. Chromobox protein homolog 1 (Homo sapiens), P83916. AlphaScreen HP1-beta / biotin-H3K9me3 peptide binding. Potency, µM (highest dose often 114 µM), actives largely listed as inhibitors. 390,000 tested, 0.56% active. AID 540317, 2011; further: nearly all actives have a fitted effect of over 70% in size
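AlphaScreen: HP1-beta (50 nM) preformed 30 min with biotin-H3(1-18)K9me3 peptide (50 nM) in PBS pH 7.4, 0.01% Tween-20. Compound added for 30 min at RT, then streptavidin donor/nickel chelate acceptor beads (10 ug/mL) for 30 min.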
JMJD2A Tudor inh: qHTS Assay for Inhibitors of JMJD2A-Tudor Domain; 390,000 tested, 4.4% active; AlphaScreen JMJD2A-Tudor / H3K4me3 peptide binding; AID 504339, 2011; Lysine-specific demethylase 4A (Homo sapiens), O75164; Potency, µM (highest dose often 114 µM), actives largely listed as inhibitors; further: nearly all actives have a fitted effect of over 50% in size
BAZ2B block: qHTS Assay for Inhibitors of BAZ2B | Potency, µM (doses to about 114 µM), hits mostly inhibitors | AlphaScreen BAZ2B-H3K14Ac peptide displacement | Bromodomain adjacent to zinc finger domain protein 2B (Homo sapiens), Q9UIF8 | 360,000 tested, 4.4% active | AID 504333, 2011; further: nearly all actives have a fitted effect of over 60% in size
Target sequence (Q9UIF8 whole entry, looked up, the tested form may be a part): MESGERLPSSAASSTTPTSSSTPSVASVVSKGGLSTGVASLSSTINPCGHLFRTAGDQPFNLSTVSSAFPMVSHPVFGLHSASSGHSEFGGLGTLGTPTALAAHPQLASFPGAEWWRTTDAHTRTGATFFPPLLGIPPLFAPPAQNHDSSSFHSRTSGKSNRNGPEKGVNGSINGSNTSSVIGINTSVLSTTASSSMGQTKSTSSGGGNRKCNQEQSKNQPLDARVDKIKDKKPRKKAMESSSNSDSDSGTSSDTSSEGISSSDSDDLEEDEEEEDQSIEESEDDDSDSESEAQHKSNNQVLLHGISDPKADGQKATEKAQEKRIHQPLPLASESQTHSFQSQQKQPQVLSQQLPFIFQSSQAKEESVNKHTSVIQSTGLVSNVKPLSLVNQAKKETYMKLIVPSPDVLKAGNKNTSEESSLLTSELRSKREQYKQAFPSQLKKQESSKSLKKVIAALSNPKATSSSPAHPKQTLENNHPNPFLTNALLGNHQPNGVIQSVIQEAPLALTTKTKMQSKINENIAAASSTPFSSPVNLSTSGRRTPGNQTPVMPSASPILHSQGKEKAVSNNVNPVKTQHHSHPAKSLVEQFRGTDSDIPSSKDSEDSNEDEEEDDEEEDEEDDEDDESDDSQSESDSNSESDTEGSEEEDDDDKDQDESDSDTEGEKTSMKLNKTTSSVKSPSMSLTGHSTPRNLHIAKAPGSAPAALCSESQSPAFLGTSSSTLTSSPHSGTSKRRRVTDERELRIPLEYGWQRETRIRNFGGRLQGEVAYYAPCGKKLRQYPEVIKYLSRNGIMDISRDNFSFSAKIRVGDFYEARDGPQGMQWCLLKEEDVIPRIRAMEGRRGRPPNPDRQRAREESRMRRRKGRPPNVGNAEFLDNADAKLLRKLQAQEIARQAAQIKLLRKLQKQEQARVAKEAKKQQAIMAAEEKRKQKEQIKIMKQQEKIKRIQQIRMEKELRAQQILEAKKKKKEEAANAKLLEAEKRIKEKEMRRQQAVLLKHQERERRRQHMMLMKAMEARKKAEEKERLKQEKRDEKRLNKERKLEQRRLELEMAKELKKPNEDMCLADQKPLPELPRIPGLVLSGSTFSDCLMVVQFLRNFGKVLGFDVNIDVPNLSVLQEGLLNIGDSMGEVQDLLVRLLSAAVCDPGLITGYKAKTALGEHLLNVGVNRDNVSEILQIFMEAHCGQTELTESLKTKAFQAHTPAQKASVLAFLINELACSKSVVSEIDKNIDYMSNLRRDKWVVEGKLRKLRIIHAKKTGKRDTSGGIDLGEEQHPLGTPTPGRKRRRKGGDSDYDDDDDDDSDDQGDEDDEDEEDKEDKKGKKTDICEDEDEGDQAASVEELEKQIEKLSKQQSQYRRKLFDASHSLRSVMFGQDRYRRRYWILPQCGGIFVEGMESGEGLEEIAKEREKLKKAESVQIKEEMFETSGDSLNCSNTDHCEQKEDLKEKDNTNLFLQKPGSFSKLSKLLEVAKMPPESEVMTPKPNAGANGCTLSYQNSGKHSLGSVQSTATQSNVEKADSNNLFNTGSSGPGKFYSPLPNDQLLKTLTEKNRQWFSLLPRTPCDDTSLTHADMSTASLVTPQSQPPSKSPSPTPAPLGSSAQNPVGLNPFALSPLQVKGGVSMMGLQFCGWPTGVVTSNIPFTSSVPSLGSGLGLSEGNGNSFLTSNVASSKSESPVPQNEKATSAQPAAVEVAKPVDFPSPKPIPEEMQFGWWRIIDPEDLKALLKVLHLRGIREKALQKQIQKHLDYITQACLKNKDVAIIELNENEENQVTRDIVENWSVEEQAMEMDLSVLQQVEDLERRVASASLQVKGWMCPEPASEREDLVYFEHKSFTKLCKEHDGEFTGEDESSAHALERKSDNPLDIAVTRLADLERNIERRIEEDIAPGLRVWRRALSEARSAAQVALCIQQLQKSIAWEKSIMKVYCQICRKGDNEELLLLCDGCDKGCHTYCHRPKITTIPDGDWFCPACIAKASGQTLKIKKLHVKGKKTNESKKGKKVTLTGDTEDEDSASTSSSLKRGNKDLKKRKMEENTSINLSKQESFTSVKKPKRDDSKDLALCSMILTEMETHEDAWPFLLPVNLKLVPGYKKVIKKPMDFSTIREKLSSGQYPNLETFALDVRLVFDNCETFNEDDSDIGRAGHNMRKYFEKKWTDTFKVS
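BAZ2B (50 nM) with biotin-H3(5-23)K14Ac peptide (50 nM) in PBS pH 7.4, 0.01% Tween-20, preformed 30 min, then compound 30 min at room temperature; top concentration 110uM. AlphaScreen streptavidin donor/nickel chelate acceptor beads (10 ug/mL final), 20 min dark, signal read.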
Hits are given with their value; - = inactive; ? = inconclusive; . = no result shown; [ ] = dose if it differs, or a comment. The call rests on the fitted dose curve; in most records, active means well fitted curve in the direction sought with a large enough effect; inconclusive means small, poorly fitted or top-dose-only effect, or another doubt; inactive means no such curve, though single readings can be large; an effect the other way counts as inactive or inconclusive.

SMILES	Sfp inh	G9a inh	HP1b binding inh	JMJD2A Tudor inh	BAZ2B block
Cc1ccc(-n2c([S-])c(C(=O)NC(C)c3ccccc3)[n+]3ccccc23)cc1 (configuration not stated)	-	40µM	-	-	-
O=C(CSc1nc(=O)[nH]c2c1CCCC2)NCc1ccc(Cl)cc1	.	-	-	-	-
O=C(CNC(=O)C1CCCCCC1)OC(C(=O)Nc1cc(C(F)(F)F)ccc1Cl)c1ccccc1 (configuration not stated)	.	.	.	-	.
Cc1ccc(S(=O)(=O)N2CCOCC2)cc1NC(=O)CNCc1ccccn1	-	-[12.7 µM]	-	-[11.4 µM]	32µM
CCOC(=O)C1CCN(C(=O)COc2ccc(S(=O)(=O)NC(C)C)cc2)CC1	-	-	-	-	-
N#CCCN(Cc1cccnc1)S(=O)(=O)c1ccc2ccccc2c1	.	-	-	-	-
COc1ccc(Br)cc1C(=O)NC(=S)Nc1ccc(CN2CCOCC2)cc1	?	-[0.0925 µM]	-	?	25µM
CCN1C(=O)S/C(=C\c2ccc(N3CCOCC3)cc2C)C1=O	-	?	-	-	-
O=C1CSC(c2ccccc2F)N1CCN1CCCCC1 (configuration not stated)	-	79µM	-	-	-
Cc1ccccc1NC(=O)Cn1cnc2c(oc3nc4c(cc32)CCCC4)c1=O	-	?	-	-	?
Cc1ccc(S(=O)(=O)Nc2ccc(N3CCOCC3)cc2)cc1	-	79µM	-	-	56µM
Fc1ccccc1-c1nc(NCCCN2CCOCC2)c2ccccc2n1	-	-	-	-	-
CN(C)S(=O)(=O)c1cccc(NC(=O)CNC2CCCCC2)c1	-	50µM	?	22µM	?
Cc1ccc[n+](Cc2ccc([N+](=O)[O-])cc2)c1	-	?	-	-	-
Cc1ccc(S(=O)(=O)Nc2cc3c(cc2NCc2ccccc2)n(C)c(=O)n3C)cc1	.	16µM	?	?	-
CCC(NC(=O)CCc1c(C)c2cc3c(C)c(C)oc3cc2oc1=O)C(=O)N[C@@H](Cc1ccccc1)C(=O)O (some centres not stated)	-	?	-	?	50µM
O=C(O)c1ccc(NC2=C/C(=N/S(=O)(=O)c3ccccc3)c3ccccc3C2=O)cc1	-	13µM	?	50µM	20µM
CCn1c(Cc2ccccc2)nnc1SCC(=O)NC1CCCC1	-	-	-	-	-
CC(C)Oc1ccc(C(=O)N(Cc2ccco2)Cc2cccs2)cc1	.	-	-	-	-
Cc1cccnc1NC(=O)c1ccc2nc(N)sc2c1	-	39.8µM	-	-	-
N/C(Cc1ccccc1)=N\OC(=O)c1cccc2ccccc12	-	-	-	-	-
O=C(NC1=NCCS1)C12CC3CC(C1)CC(C(=O)NC1=NCCS1)(C3)C2	-	?	-	56µM	50µM
CCOC(=O)Cn1c2c(c(=N)c3c1CCC3)CCC2	-	-	-	-	-
CCOc1ccc(CCNC(=O)c2sc3nc4n(c(=O)c3c2C)CCCC4)cc1OCC	.	-	-	-	56µM
C/C(N)=C(/C#N)C(=O)CSc1cc(Cl)ccc1Cl	-	?	-	-	-
SMILES	Sfp inh	G9a inh	HP1b binding inh	JMJD2A Tudor inh	BAZ2B block
CC(=O)Nc1ccc2nc(NC(=O)c3cccs3)sc2c1	-	44.7µM	-	-	-
CC(Oc1ccccc1F)C(=O)Nc1ccc(-c2nc3ccccc3s2)cc1 (configuration not stated)	.	-	-	-	-
CCc1ccc(Sc2cc(C(=O)NCc3cccc(OC)c3)c3ccccc3n2)cc1	.	-	-	-	-
O=C(CNc1ccc(C(F)(F)F)cc1[N+](=O)[O-])OCC(=O)c1ccccc1	-	?	-	-	-
O=S(=O)(c1ccc(Cl)cc1)c1ccccn1	-	-	-	-	-
S=c1[nH]nc(COc2ccc(Cl)cc2)n1C1CCCCC1	-	?	-	-	-
CCN1CCN(CC(=O)c2ccc(OC)cc2)CC1	-	45µM	-	-	-
O=S(=O)(Nc1cccc2cccnc12)c1ccccc1O	-	.	.	32µM	.
COc1cc2c(cc1OC)CN(CCOc1ccc(Br)cc1)CC2	-	-	-	-	-
O=C(Cn1cnc2ccccc21)Nc1ccc2c(c1)OCCCO2	.	-	-	-	-
CCN1CCN(c2ccc(S(=O)(=O)N3CCOCC3)cc2NC(=O)COc2ccc(F)cc2Cl)CC1	-	.	-	-	?
COc1ccc(CCNC(=O)c2nnn(CC(=O)Nc3ccc(C)cc3C)c2N)cc1OC	?	-	-	-	79µM
CCOC(=O)c1c(-c2ccccc2)csc1NC(=O)c1ccc(S(=O)(=O)N2CC(C)OC(C)C2)cc1 (configuration not stated)	-	-	-	-	-
NS(=O)(=O)c1ccc(NC(=O)c2cccc(N3C(=O)c4ccccc4C3=O)c2)cc1	?	10µM	-	?	?
O=C(CN1C(=O)/C(=C\C=C\c2ccccc2)SC1=S)Nc1ccc(F)cc1	-	-	-	-	-
CCN1CCN(c2ccc(NC(=O)c3cccc(OCc4ccccc4)c3)cc2)CC1	-	?	-	-	-
CSc1nc2c(c(=O)[nH]c(=O)n2C)n1Cc1ccc(Cl)cc1	20µM	-[0.501 µM]	?	-	-
CCCCn1c(=O)[nH]c(=O)c2c1nc(-c1ccc(C(F)(F)F)cc1)n2C	-	-	-	-	-
CCOC(=O)N1CCC2(CC1)OC(=O)C(C)=C2C(=O)NCc1ccccc1OC	.	-	-	-	-
CCOc1ccc(Br)cc1C1C(C(=O)OC)=C(N)Oc2cc(N(C)C)ccc21 (configuration not stated)	-	?	?	50.1µM	?
CC(C)CCNC(=O)c1ccc2c(c1)NC(=O)C(CS(=O)(=O)Cc1cccc(Br)c1)N2 (configuration not stated)	.	13µM	-	?	-
Cc1ccccc1-c1nc(CS(=O)(=O)CC(=O)NCc2ccco2)c(C)o1	-	?	-	-	-
CCOC(=O)c1c[nH]c2ccc3ccccc3c2c1=O	-	-	-	-	-
CCN(CC)CCN1C(=O)C(=O)/C(=C(/O)c2c(C)[nH]c(C(=O)OC)c2C)C1c1cccnc1 (configuration not stated)	-	?	-	-	-
